aSyn 5UTR act = Activators via SNCA 5'UTR binding, MLPCN. alpha-synuclein 5'UTR reporter, activators screen. activity score, % (tested at 7.5 µM), hits read low. hit rate 7.1% among 300,000. AID 1814; in the data active = activity score below about -60%
The depositor's hits bear a star. The entries come from a sample that favours hits as a whole.

SMILES	aSyn 5UTR act
CSc1ccccc1NC(=O)c1cc(-c2cccs2)on1	-235*
COc1ccccc1CNC(=O)[C@@H]1CCCN1S(=O)(=O)c1ccc(C)cc1	-113*
CCC(=O)Nc1cccc(NC(=S)NC(=O)c2cc3ccccc3o2)c1	-133*
Cc1ccc(N/C=C2\C(=O)C3(C)CCC2C3(C)C)cc1C (stereo not drawn)	-63*
O=c1cc(-c2ccccc2)[nH]c2nc3ccccc3n12	-89*
CSc1nc(O)c(N=Nc2ccc(F)cc2F)c(=O)[nH]1	-138*
O=C(CCc1ccccc1)Nc1ccc(Cl)cn1	-314*
COc1ccc2oc(C(=O)C3CC3)c(N)c2c1	-133*
N#Cc1c(NC(=O)c2ccco2)sc2c1CCC2	-133*
COc1ccc(NC(=S)N2CCC(c3ccccc3)C2)cc1 (stereo not drawn)	-169*
NC(=O)c1ccccc1N/C=C/C(=O)c1ccco1	-97*
O=C(Nc1ccccn1)Nc1ccccc1[N+](=O)[O-]	-91*
COc1ccc(-c2c(C)c3ccc(OCC(C)=O)cc3oc2=O)cc1	-142*
Cc1sc(=NC(=O)c2ccco2)n(C)c1-c1ccc(Cl)cc1	-101*
CCn1c(=N)n(CC(=O)c2cccc([N+](=O)[O-])c2)c2ccccc21	-83*
CC1CCCCN1C(=O)CSc1nc2ncccc2[nH]1 (stereo not drawn)	-75*
N#Cc1c(N2CCOCC2)nsc1-c1ccccc1	-68*
Cc1ccccc1C(=O)Nc1nnc(S(=O)(=O)N(C)Cc2ccco2)s1	-72*
O=c1c(Cl)c(N2CCN(c3ccc(F)cc3)CC2)cnn1-c1nc2ccccc2s1	-112*
CCN(CC)CC(=O)Nc1scc2c1c(=O)oc1ccccc12	-124*
COCc1cc(=O)oc2cc(NC(=O)c3ccc(C(C)(C)C)cc3)ccc12	-110*
O=c1c2ccccc2oc2cc(NCCCN3CCOCC3)ccc12	-127*
CCCOc1ccc(C(=O)Nc2ccccc2[N+](=O)[O-])cc1	-401*
CC(=O)CSc1ccc(-c2nc3ccccc3[nH]2)cn1	-72*
O=C1NC(=Nc2ccccc2)S/C1=C\c1cccs1	-92*
SMILES	aSyn 5UTR act
Cc1cccc(/C=C/C(=O)c2ccc(NC3=NCCCS3)cc2)c1	-220*
O=C(NC(=S)Nc1ncc(Br)cc1Br)c1ccccc1	-153*
Cc1cc(OCC(=O)N2CCCCCC2)ccc1[N+](=O)[O-]	-148*
Cc1cccc2sc(NNC(=O)c3ccc(S(=O)(=O)N4CCc5ccccc5C4)cc3)nc12	67
CC(C)CNC(=S)NC(=O)c1ccccc1Cl	-93*
C#CCN1C(=O)S/C(=C\c2ccc(-c3ccc(C(=O)O)cc3C)o2)C1=O	-191*
CC(=O)N(/N=C1\Sc2ccccc2C1=O)c1cccc(C)c1	-127*
C=CCOc1cccc(CNc2cccc(C(=O)O)c2)c1	-77*
CCOc1ccc(N(C(=O)c2cc3ccccc3oc2=O)C2C=CS(=O)(=O)C2)cc1 (stereo not drawn)	-88*
Clc1ccc(COc2ccccc2-c2ccnc3ncnn23)cc1	-75*
Cc1nc(-c2ccc(NC(=O)C3CC3)cc2)cs1	-160*
C/C(N)=C(/C#N)C(=O)CSc1nnnn1-c1ccc(C)cc1	-90*
C[C@@H]1[C@@H](Sc2ccccc2)CC(=O)O[C@@H]1c1ccc(-c2ccccc2)cc1	-182*
Clc1ccc(-c2cc3ccccc3[nH]2)cc1	-218*
CCN(CC)C(=O)CCCSc1nnc(Nc2ccccc2F)s1	-75*
O=C(Nc1ccccc1)c1cnc2ccccc2n1	-116*
O=C(/C=C/c1ccco1)c1ccccc1O	-65*
Nc1c(-c2ccccc2)cnn1-c1cccc(C(F)(F)F)c1	-205*
C/C(=N/NC(=O)c1cc2ccccc2cc1O)c1ccco1	-64*
O=C(Nc1cccc(C(F)(F)F)c1)c1scc2c1OCCO2	-73*
O=C(c1ccc(Br)cc1)C(CN1CCOCC1)c1ccccc1 (stereo not drawn)	-152*
CCCNC(=O)c1ccc2c(=O)c(O)c(-c3ccsc3)[nH]c2c1	87
O=C(CSc1ccccn1)Nc1nc2ccccc2s1	-63*
Cc1ccc(C(=O)CSc2nnc(C)s2)cc1	-85*
CCOC(=O)c1sc(-c2ccc(OC)cc2)cc1N	-158*
SMILES	aSyn 5UTR act
COc1ccc(OCc2cc(C(=O)N(C)Cc3nnc(C)o3)no2)c(Cl)c1	-121*
COc1ccccc1Nc1nc(-c2cccc([N+](=O)[O-])c2)cs1	-77*
Oc1ccc(/C=N/N2CCCCC2)c(O)c1	-93*
COc1ccc(-n2ncc3c(NCc4cccnc4)ncnc32)cc1	-149*
O/N=C/c1ccc(OCc2ccccc2F)c(Cl)c1	-92*
Cc1ccc(NC(=O)c2ccc3c(c2)OCCO3)cc1S(=O)(=O)Nc1cccc(Cl)c1	-95*
O=C(Nc1ccc2c(c1)OCO2)c1cccc(S(=O)(=O)N2CCCC2)c1	-104*
O=C(Cc1ccccc1)NCc1ccc2c(c1)OCO2	-99*
Cc1cc(C)c2nc(N(CCCN(C)C)C(=O)C3=COCCO3)sc2c1	-91*
CCOC(=O)c1ccc(-c2ccc(C=O)o2)cc1	-146*
Cc1ccc(C(=O)N(C)c2ccc(OCC(=O)N3c4ccc(C)cc4C4CN(C)CCC43)cc2)cc1 (stereo not drawn)	-86*
COc1cccc(N2C(C(C)=O)=NN(c3ccccc3)C2c2ccc(N3CCOCC3)cc2)c1 (stereo not drawn)	-82*
Oc1c(C=Nc2ccccc2Cl)[nH]c2ccccc12	-101*
